Reference: PubChem BioAssay AID652018 (The Scripps Research Institute Molecular Screening Center, 2013)
Calls of active or inactive are those of the source.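 The calls were made as follows: active = at least 50% inhibition of LYPLA1 or LYPLA2 at 300 nM, with no off-target enzyme hit at any dose; inactive = under 50% inhibition on both enzymes, or any off-target hit.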

System: Anti-Targets
Experiment: LYPLA1 inhibitor selectivity over serine hydrolases, late-stage follow-up, selectivity assay for LYPLA1 inhibitor project, cell lysate, competitive ABPP, HEK293T proteome, set 2 (AID 652018)
Conditions: competitive ABPP FP-PEG-Rh gel; anti-targets hit, at 10 µM

Row | SMILES | anti-target count | outcome
1 | COc1ccc(N2CCN(C(=O)n3cncn3)CC2)cc1 | 0 | inactive
2 | COc1ccc(N2CCN(C(=O)n3cc(C(O)(c4ccccc4)c4ccccc4)nn3)CC2)cc1 | 2 | active
3 | O=C(CN1CCN(C(=O)n2nc(Br)c(Br)n2)CC1)Nc1cc(C(F)(F)F)ccc1Cl | 0 | inactive
4 | O=C(CN1CCN(C(=O)n2ncc(-c3ccc(Br)cc3)n2)CC1)Nc1cc(C(F)(F)F)ccc1Cl | 0 | inactive
5 | COc1ccc(N2CCN(C(=O)n3cc(-c4ccc(OC(F)(F)F)cc4)nn3)CC2)cc1 | 0 | inactive
6 | COc1ccc(N2CCN(C(=O)n3nc(Br)c(Br)n3)CC2)cc1 | 2 | active
7 | O=C(CN1CCN(C(=O)n2ncc(-c3ccc(OC(F)(F)F)cc3)n2)CC1)Nc1cc(C(F)(F)F)ccc1Cl | 0 | inactive
8 | O=C(CN1CCN(C(=O)n2cc(-c3ccc(-c4ccccc4)cc3)nn2)CC1)Nc1cc(C(F)(F)F)ccc1Cl | 0 | inactive
9 | COc1ccc(N2CCN(C(=O)n3nccn3)CC2)cc1 | 0 | inactive
10 | O=C(N1CCN(c2ccc(Br)cc2)CC1)n1ncc(C(O)(c2ccccc2)c2ccccc2)n1 | 0 | inactive
11 | COc1ccc(N2CCN(C(=O)n3ccnn3)CC2)cc1 | 0 | inactive
12 | COc1ccc(N2CCN(C(=O)n3ncc(-c4ccc(OC(F)(F)F)cc4)n3)CC2)cc1 | 0 | inactive
13 | O=C(N1CCN(c2ccc(Cl)c(Cl)c2)CC1)n1ncc(C(O)(c2ccccc2)c2ccccc2)n1 | 0 | inactive
